KKLEB tox – counter-screen for CF NF-kB inhibitors: cytotoxicity; actives 0.36% (n = 360,000); AID 602141; KKLEB CF airway cells viability, ATPlite luminescence, overnight; stronger effect = lower value; cells stimulated with P. aeruginosa culture filtrate; activity change (cytotoxicity), % at 5 µM;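 active = corrected activity change at or below -50% at 5 µM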
MITF TRPM1 inh – inhibitors of MITF-driven TRPM1 promoter in melanoma cells | SK-MEL-5 TRPM1 promoter luciferase, 24 h | AID 488899 | actives 0.83% (n = 330,000) | inhibition, % at 12.5 µM;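 active = mean inhibition across replicates of 60% or more, whatever share of single replicates reaches that level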
Shn3 3UTR inh – Schnurri-3 reporter inhibition in Clone20 osteoblasts; Clone20 osteoblast Shn3 3'UTR firefly luciferase, 24 h; inhibition, % at 12.5 µM; actives 0.52% (n = 360,000); AID 588674;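 active = mean inhibition of at least 75% with every replicate also reaching 75%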;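 also: 0% = median of neutral control wells and 100% = pilot-screen positive control compound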
CF NFkB inh – blocks PAF-induced NF-kB reporter in cystic fibrosis cells. inhibition, % at 5 µM. actives 0.86% (n = 360,000). KKLEB NF-kB-GFP reporter, GFP fluorescence overnight;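 active = at least 50% inhibition at 5 µM, scaled per plate between neutral and stimulator controls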;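 also: PAF is a Pseudomonas aeruginosa culture filtrate used as stimulus; plate controls were PAF-stimulated DMSO wells for no effect and unstimulated DMSO wells for full effect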
Peg3 prom inh – inhibitors of Peg3 promoter | HeLa PEG-Prom luciferase reporter, luminescence, overnight | inhibition, % at 20 µM | actives 1.7% (n = 360,000);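 active = inhibition of at least 50% at 20 µM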
HIF-2a inh – HIF-2a inhibition; 786-0 RCC cells HIF-2a reporter, luciferase luminescence, overnight; inhibition, % at 18.8 µM; actives 0.72% (n = 360,000);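 active = inhibition of the luminescence signal of 40% or more relative to plate controls, in a single-dose primary screen at 18.75 µM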
CF NFkB conf – confirmation of cystic fibrosis induced NF-kB inhibitors; shares compounds with CF NFkB inh; KKLEB CF airway cells, PAF-induced NF-kB-GFP fluorescence, overnight; inhibition, % at 5 µM; actives 64% (n = 1,300); in the data active = inhibition above about 40%;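 also: stimulus PAF is a Pseudomonas aeruginosa filtrate and not platelet activating factor; plate controls were DMSO wells with stimulus for no effect and unstimulated DMSO wells for full effect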
The depositor's hits bear a star; · = no result given; ! = not confirmed by another sample. In the library only some 2.7% were active in any assay of this set; here they are far more common.

SMILES	KKLEB tox	MITF TRPM1 inh	Shn3 3UTR inh	CF NFkB inh	Peg3 prom inh	HIF-2a inh	CF NFkB conf
C[C@H]1CN([C@@H](C)CO)C(=O)c2cccc(NC(=O)c3cnccn3)c2O[C@@H]1CN(C)S(=O)(=O)c1ccc(F)cc1	-1	-9	-20	11	10	11	·
N=c1n(CCN2CCOCC2)c2ccccc2n1CC(=O)c1ccc(Cl)c(Cl)c1	-9	-3	18	-16	5	-32	·
COC(=O)N1C(=O)[C@@](c2ccccc2)(C2CCCC2)N1C(=O)OC	-16	30	-3	67*	50*	35	46*
O=C1NC(=S)N/C1=C/c1cccnc1	-6	-1	14	52*	-2	12	46*
C=C1CC[C@@H]2[C@](C)(CO)[C@H](O)CC[C@@]2(C)[C@@H]1C/C=C1/C(=O)OCC1O (some centres undefined)	-19	59	35	54*	-20	22	15
Cc1noc(C)c1COc1ccc(C(=O)N2CCN(c3ccccn3)CC2)cc1	2	3	5	13	-2	0	·
CCc1c(C)nc2ccc(Br)cc2c1SCCC#N	-19	-8	12	73*	18	23	89*
CC(NC(=O)OCc1ccccc1)C(=O)Oc1cc2oc(=O)cc(-c3ccccc3)c2cc1Cl (centres undefined)	-8	-2	0	63*	-15	5	93*
COC(=O)[C@H]1C[C@H](OC(=O)NC2CCCC2)[C@@]2(O)CN(S(=O)(=O)c3ccc(C)cc3)CC2[C@H]1C(=O)OC (some centres undefined)	6	·	13	15	4	-6	·
COc1ccc(CN2CCCC(C(=O)Nc3cccc(-n4cccn4)c3)C2)c(F)c1 (centres undefined)	-14	16	16	25	34	24	·
O=C(/C=C/Nc1ccccc1O)c1ccco1	22	-40	-64	-16	-267	-209	·
NC(=S)N1OC[C@@H]2COc3ccc4ccccc4c3[C@@H]21	-36	12	36	72*	-64	11	55*
O=C1CC(C(=O)NC2CCCCC2)C(c2ccccc2)O1 (centres undefined)	4	4	-8	1	-4	18	·
COC1(OC)C=CC(=O)C=C1NC(=O)c1ccccc1OC(C)=O	6	31	26	66*	50*	-2	69*
Nc1nnc(-c2cc3ccccc3oc2=O)s1	7	-25	-23	-22	-199	-188	·
O=Nc1ccc(NO)c2ccccc12	-19	·	41	85*	-23	0	54*
CCCC(=O)Nc1ccc2oc(-c3ccncc3)nc2c1	-5	-41	-38	6	-27	-55	·
CC(=O)c1ccc(N2C(=NC(=O)CCc3ccccc3)SC3CS(=O)(=O)CC32)cc1 (centres undefined)	7	-3	6	-10	1	17	·
CC(=O)c1cccc(NC(=O)COC(=O)c2ccc(S(C)(=O)=O)c([N+](=O)[O-])c2)c1	-1	5	27	63*	8	14	43*
COc1ccc(-c2cc3c(=O)n(CC(=O)NCc4ccc(C)cc4)ncn3n2)cc1	-15	-13	-26	54*	-1	5	13
COc1ccc(S(=O)(=O)Nc2ccc3c(c2)C(=O)N([C@H](C)CO)C[C@H](C)[C@@H](CN(C)S(C)(=O)=O)O3)cc1	6	-2	1	-5	0	-1	·
S=c1[nH]nc(-c2ccncc2)n1/N=C/C(Cl)=C\c1ccccc1	-13	-69	-31	73*	-83	-134	78*
COc1ccc(N(Cc2cc(=O)[nH]c3ccccc23)C(=O)CCl)cc1	-33	85*	8	75*	80*	2	71*
CCOc1ccc(/C=N/NC(=O)c2[nH]c3ccc(C)cc3c2C)cc1	-8	-1	0	5	1	-12	·
O=S1(=O)CC=C(CSC(=S)NC2CCS(=O)(=O)C2)C1 (centres undefined)	-11	29	-1	51*	57*	38	96*
SMILES	KKLEB tox	MITF TRPM1 inh	Shn3 3UTR inh	CF NFkB inh	Peg3 prom inh	HIF-2a inh	CF NFkB conf
CC(C)(C)c1ccc(C(=O)NNC(=O)CCc2ccccc2)cc1	-4	·	7	-3	10	6	·
CC1CC(C)CN(CCCNC(=O)c2cc3c(s2)-c2ccccc2OC3)C1 (centres undefined)	-11	-14	4	17	44	-12	·
C/C(=N/NC(=O)c1cccs1)c1ccc(NC(=O)COc2ccc(Cl)cc2)cc1	-41	16	-16	59*	29	0	78*
CCC(=O)c1ccc(O)c(CC=C(C)C)c1	-8	2	-6	57*	-3	20	64*
N#CC(C#N)c1ccnc2ccccc12	-14	·	-16	58*	10	0	46*
O=C(Nc1ccc(Br)c2ccccc12)c1ccc2ccccc2c1O	-46	2	54	54*	-13	-142	73*
O=C(CCS(=O)(=O)c1ccccc1)N(CCCN1CCOCC1)c1nc2c(F)cccc2s1	-39	-19	44	94*	104*	-75	71*
COC1OC(c2ccccc2)=C(c2cnc(N)nc2)c2ccc(F)cc21 (centres undefined)	·	·	·	·	·	12	·
CCN(CC)S(=O)(=O)c1ccc(C)c(NC(=S)N2CCN(c3ccccn3)CC2)c1	-3	10	28	1	13	7	·
COc1ccc(C2=Nn3c(nnc3-c3ccccc3OC)SC2)cc1OC1CCOC1 (centres undefined)	-3	63*	12	58*	6	36	81*
CCOC(=O)c1c(C)[nH]c(C(=O)OCC(=O)Nc2cc(C)ccc2OC)c1C	-42	17	25	50*	30	25	39
COc1cccc2sc(N3CCN(c4nc5ccccc5s4)CC3)nc12	-34	24	62	56*	16	0	29
CCOc1ccc(N=Nc2cc(C(C)C)ccc2O)cc1	-1	-23	-6	-6	-74	-82	·
COc1ccc(-c2cc3ccccc3n2CC(O)CN2CCCCC2)cc1 (centres undefined)	7	-13	-28	5	3	1	·
O=[N+]([O-])c1cccc(-c2ccc(/C=N/Nc3nc(N4CCCCC4)nc(N4CCCCC4)n3)o2)c1	-17	-2	17	55*	69*	30	39
O=C1CCC(N2C(=O)c3ccccc3C2=O)C(=O)N1 (centres undefined)	18	-4	5	76*	4	-6	12
CCOc1ccc(NCc2cc3c(C(C)(C)C)nn(-c4ccccc4)c3[nH]c2=O)cc1	32	21	-23	55*	-1	14	73*
COc1ccc(CCNC(=O)c2c(O)c3c([nH]c2=O)CCCC3)cc1	-36	4	-24	51*	11	12	36
CC(C)c1ccc(-n2cnn(-c3ncccc3[N+](=O)[O-])c2=O)cc1	-7	-5	-64	5	-186	-184	·
